# Hsp90 Hop PPI – changes Hsp90-Hop TPR2A binding signal, up or down. AID 595. Potency, µM (doses to about 57 µM), for the others: at the top dose activity change, negative = inhibition. AlphaScreen TPR2A-His6 binding biotin-Hsp90 C-terminal peptide. 71,000 compounds, 0.44% hits; active means well fitted curve in either direction with a large enough effect; inconclusive means small, poorly fitted or top-dose-only effect, or another doubt; further: potency means the concentration at half of the fitted maximal effect; on the % scale 0 is the no-effect control and ±100 the full control effect
# Tau filament bind – tau filament binding; recombinant tau filaments, thioflavin S fluorescence, 15 h; filaments grown with octadecylsulfate alongside compound; AID 596; Potency, µM (top dose mostly 57.1 µM), without a hit: at the top dose activity change, negative = inhibition; 71,000 compounds, 2% hits;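 further: potency means the concentration at half of the fitted maximal effect; on the % scale 0 is the no-effect control and ±100 the full control effect; actives lower thioflavin S fluorescence by blocking filaments or displacing dye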
# Target sequence (P10636 whole entry, looked up): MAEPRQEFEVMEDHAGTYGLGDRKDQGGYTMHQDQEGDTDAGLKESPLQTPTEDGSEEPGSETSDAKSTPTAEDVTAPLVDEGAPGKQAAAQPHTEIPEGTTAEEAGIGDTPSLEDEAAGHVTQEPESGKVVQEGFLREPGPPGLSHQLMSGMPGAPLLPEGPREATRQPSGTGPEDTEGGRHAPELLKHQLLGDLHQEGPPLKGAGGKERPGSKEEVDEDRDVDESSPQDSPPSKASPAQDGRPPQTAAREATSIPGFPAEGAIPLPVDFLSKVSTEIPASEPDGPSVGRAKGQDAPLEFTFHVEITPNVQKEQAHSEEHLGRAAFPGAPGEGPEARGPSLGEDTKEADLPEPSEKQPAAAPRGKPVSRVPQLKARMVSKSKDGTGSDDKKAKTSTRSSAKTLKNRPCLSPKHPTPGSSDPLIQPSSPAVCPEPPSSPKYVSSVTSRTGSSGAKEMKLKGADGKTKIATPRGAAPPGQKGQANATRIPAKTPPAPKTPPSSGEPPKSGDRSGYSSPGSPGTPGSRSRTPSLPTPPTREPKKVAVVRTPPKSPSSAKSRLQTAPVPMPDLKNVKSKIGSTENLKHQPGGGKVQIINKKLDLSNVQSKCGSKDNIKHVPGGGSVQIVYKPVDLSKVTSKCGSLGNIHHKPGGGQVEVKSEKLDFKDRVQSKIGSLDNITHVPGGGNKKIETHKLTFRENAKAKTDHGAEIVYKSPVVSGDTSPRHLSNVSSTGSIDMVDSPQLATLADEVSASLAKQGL
#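 Read-out: ThS fluorescence, 450 nm excitation/510 nm emission; lower signal marks blocked filament formation or displaced dye. Tau at 1 uM with 30 uM ODS, 10 uM ThS, 5 mM DTT, 100 mM NaCl, 10 mM HEPES pH 7.4; 15 h, 37 C.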
# BRCT inh green – inhibitors of human BRCA1 BRCT-phosphoprotein interaction (green fluorophore) | 75,000 compounds, 0.05% hits | BRCA1 BRCT-phosphopeptide binding, green fluorescence polarization | Potency, µM (top dose mostly 76.9 µM), inactives show at the top dose activity change, negative = inhibition, actives largely listed as inhibitors;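 further: potency means the concentration at half of the fitted maximal effect; plate controls were peptide without protein for full effect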
#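 Compounds were incubated for 12 min at room temperature with a complex of 100 nM fluorescein-tagged pBACH1 decapeptide and 250 nM His-tagged BRCT protein. Buffer was phosphate pH 7.3 with EDTA, DTT and Tween 20. Disruption of binding lowers the polarization signal.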
# TsaE inh – YjeE (TsaE) inhibition, E. coli | purified YjeE enzyme, qHTS inhibition assay | 71,000 compounds, 0.05% hits | Potency, µM | AID 605 | P0AF67
#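 Purified YjeE (10 uM) with BODIPY Texas Red-labeled ADP probe (2 uM); compounds pin-transferred, 15 min at room temperature. Binding inhibition read as decreased fluorescence polarization; ADP titration as control.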
# BRCT inh red – inhibitors of human BRCA1 BRCT-phosphoprotein interaction (red fluorophore) | BRCT-phosphopeptide binding, red fluorescence polarization | Potency, µM (doses to about 76.9 µM), for inactives: at the top dose activity change, negative = inhibition, most hits filed as inhibitors | 75,000 compounds, 0.03% hits; further: on the % scale 0 is the no-effect control and ±100 the full control effect
#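 Fluorescence polarization: 100 nM His-tagged BRCA1 BRCT with 100 nM TAMRA-labelled phospho-BACH1 decapeptide, phosphate buffer pH 7.3 with 150 mM NaCl, DTT, 0.01% Tween 20; 12 min RT. Binding inhibition seen as FP decrease.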
# Pol III holo inh – inhibitors of bacterial DNA polymerase III holoenzyme | 71,000 compounds, 0.25% hits | AID 603 | Potency, µM (titrated, usually from 57.1 µM), for the others: at the highest dose activity change, negative = inhibition | reconstituted DNA polymerase III holoenzyme replication, biochemical; further: potency means the concentration at half of the fitted maximal effect; on the % scale 0 is the no-effect control and ±100 the full control effect
#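 Reconstituted *E. coli* holoenzyme (0.35 nM Pol III, 1 nM beta, 154 nM SSB, 2 nM primase) was preincubated with compound for 15 min at RT. Synthesis on 1.4 nM ssM13Gori ran 35 min, then was stopped with PicoGreen/EDTA and read as dsDNA fluorescence.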
# Numbers without * were called inactive; i = inactive; ? = inconclusive; . = no result given; ! = not active in a repeat; [ ] = another dose, or the depositor's remark. An excerpt weighted towards active compounds, which were near 2.3% of everything screened. Unless noted, the call rests on the fitted dose curve; in most records, active means well fitted curve in the direction sought with a large enough effect; inconclusive means small, poorly fitted or top-dose-only effect, or another doubt; inactive means no such curve, though single readings can be large; an effect the other way counts as inactive or inconclusive.
SMILES,Hsp90 Hop PPI,Tau filament bind,BRCT inh green,TsaE inh,BRCT inh red,Pol III holo inh
CCC(=NC1CCN(Cc2ccccc2)CC1)c1c(O)[nH]c(=O)[nH]c1=O,-1.0%,-3.9%,-1.3%,i,-1.6%,1.2%
COc1cccc2c1C(=O)c1c(O)c3c(c(O)c1C2=O)C[C@](O)(/C(C)=N\O)C[C@@H]3O[C@H]1C[C@H](N)[C@@H](O)[C@H](C)O1,-5.0%[11 µM],1.58µM*,5.2%[15.4 µM],i,?,1µM*
O=C(O)/C=C\c1ccc[c]([Sb](=[O])([OH])[OH])c1,-8.1%[11 µM],5.1%[11.4 µM],-22.3%[15.4 µM],i,31.2%[15.4 µM],0.2µM*
COc1cc2c(cc1O)C[C@H]1c3c(cc(OC)c(O)c3-2)CCN1C,-11.1%,39.8µM*,-5.6%,i,-6.8%,-10.5%
Nc1cc(Cl)ccc1Cl,-0.7%,-0.6%,-1.9%,i,2.3%,2.7%
CC(C)[C@@]1(NC(=O)[C@@H]2C=C3c4cccc5[nH]cc(c45)C[C@@H]3N(C)C2)O[C@]2(O)[C@H]3CCCN3C(=O)[C@H](Cc3ccccc3)N2C1=O,-28.5%,434.3%,.,i,.,0.4%
CN(C(=O)Oc1cccc2cccnc12)c1ccccc1,.,.,-2.2%,.,0.0%,.
CC1(C)CN=C(NCc2ccccc2Cl)S1,-8.0%,25.1µM*,-1.2%,i,-0.6%,-5.6%
CCCCc1ccc(C(=O)O)nc1,2.51µM*,?,-0.5%,i,0.0%,0.6%
O=c1[nH]oc2c1CCNC2,-0.5%,31.6µM*!,-3.1%,i,-0.2%,-4.8%
C[C@H]1CC[C@@H]2[C@@H](C)C(=O)O[C@H]3O[C@@]4(C)CC[C@@H]1[C@]32OO4,0.0%,?,.,i,.,-2.6%
Clc1ccc(C(c2ccc(Cl)cc2)C(Cl)Cl)cc1,31.6µM*,-5.7%,2.3%,i,1.2%,2.1%
COC(=O)c1c(C)ccc2c(O)c3c(cc12)C(=O)c1c2c(cc(O)c1C3=O)[C@@]1(C)O[C@@](C)(O2)[C@@H](O)[C@H](N(C)C)[C@H]1O,-7.7%[11 µM],3.98µM*,2.3%[15.4 µM],i,-2.3%[15.4 µM],-10.3%[11.4 µM]
CCC(=Nc1ccc(OC)cc1OC)c1c(O)n(C2CCCCC2)c(=O)[nH]c1=O,-17.2%,10µM*,1.7%,i,-0.3%,3.4%
Brc1ccc(Oc2cc(Br)c(Br)cc2Br)c(Br)c1,31.6µM*!,2.7%,-0.8%,i,0.6%,-4.1%
C=CCN1CC[C@]23c4c5ccc(O)c4O[C@@H]2/C(=N/NC(=O)c2ccccc2)CC[C@@]3(O)[C@H]1C5,-4.2%,-4.1%,-1.1%,i,-0.3%,-11.8%
c1ccc2c(c1)Sc1ccccc1N2C[C@H]1CN2CCC1CC2,0.7%[11 µM],1.58µM*,-0.8%[15.4 µM],i,0.6%[15.4 µM],-9.1%[11.4 µM]
C[C@@H]1O[C@@H](O[C@H]2C[C@@H](O)[C@]3(CO)[C@@H]4[C@@H](O)C[C@]5(C)[C@H]([C@@H]6COC(=O)C6)CC[C@@]5(O)[C@H]4CC[C@@]3(O)C2)[C@H](O)[C@H](O)[C@@H]1O,-3.7%,-8.7%,-1.8%,i,1.9%,-4.3%
COc1ccc2c(c[n+](C)c3c4cc5c(cc4ccc23)OCO5)c1OC,-11.6%,31.6µM*,-2.7%,i,-1.6%,-4.8%
CC1=NN=C(c2ccc(N)cc2)c2cc3c(cc2C1)OCO3,?,31.6µM*!,1.2%,i,0.3%,-0.9%
COc1ccc(P2(=O)Nc3ccccc3N2)cc1,-7.6%,15.8µM*,0.6%,i,1.0%,-12.7%
CC[C@@H]1CN2CC[C@@H]1C[C@H]2[C@@H](O)c1ccnc2ccc(OC)cc12,-2.0%,?,.,i,.,-1.6%
C[C@@H]1O[C@H](O[C@H]2C[C@@H](O)[C@]3(CO)[C@H]4[C@H](O)C[C@]5(C)[C@@H](C6=CC(=O)OC6)CC[C@@]5(O)[C@H]4CC[C@]3(O)C2)[C@@H](O)[C@H](O)[C@H]1O,-4.9%,?,.,i,.,-2.9%
COc1cc2c(cc1O)CCN[C@H]2C,-1.7%,?,.,i,.,-0.8%
CC(C)(O)[C@@H]1C2OC(=O)[C@@H]1[C@]1(O)C[C@H]3O[C@]34C(=O)O[C@H]2[C@]14C,.,.,-5.4%,.,0.4%,.
SMILES,Hsp90 Hop PPI,Tau filament bind,BRCT inh green,TsaE inh,BRCT inh red,Pol III holo inh
C[n+]1c2cc(N)ccc2cc2ccc(N)cc21,.,.,1.26µM*,.,-7.8%,.
CCCCC/C=C\C/C=C\C/C=C\C/C=C\CCCC(=O)Nc1ccc(O)cc1,-2.0%,31.6µM*,-1.6%,i,-2.3%,-9.1%
CC[N+](CC)(CCCNC1=CC(=O)C(NCCC[N+](CC)(CC)Cc2ccccc2)=CC1=O)Cc1ccccc1,-5.3%,31.6µM*,-1.4%,i,-0.2%,-5.2%
COc1ccc(N2CCN(CCCN)CC2)cc1,-26.9%,20µM*,-0.6%,i,-1.8%,-3.5%
CC1(C)CN=C(Nc2ccccc2C(F)(F)F)S1,?,-8.6%,-0.8%,i,-0.6%,-6.5%
Oc1cccc2cccnc12,10µM*!,9.1%[11.4 µM],0.2%[15.4 µM],i,2.2%[15.4 µM],-13.4%[11.4 µM]
CCCCCC[C@H]1C(=O)O[C@@H](C)[C@H](NC(=O)c2cccc(NC=O)c2O)C(=O)O[C@@H](C)[C@@H]1OC(=O)CC(C)C,-7.9%,?,.,i,.,-0.8%
COc1cc2c(cc1O)CC1c3c(cc(O)c(OC)c3-2)CCN1C (centres undefined),.,.,-3.9%,.,-2.3%,.
C[C@@H]1O[C@H]1P(=O)(O)O,-8.7%,-4.4%,-1.5%,i,-1.1%,3.9%
COc1ccc2[nH]cc(CCN)c2c1,-6.0%,-10.9%,-0.6%,i,1.6%,-4.1%
Cc1ccc(O)cc1,-11.3%,-2.7%,-1.2%[3.08 µM],i,5.0%,4.6%
CCCN1CCc2cccc3c2[C@@H]1Cc1ccc(O)c(O)c1-3,-26.3%,-16.9%,0.4%,i,-1.3%,-7.1%
Nc1ccnn1C1CCNCC1,7.2%,25.1µM*,-1.4%,i,1.1%,-5.1%
CCN1C[C@@]2(C)CC[C@H](O)[C@@]34[C@@H]5C[C@H]6[C@H](O)[C@@H]5[C@](O)(C[C@@H]6OC)[C@H](C[C@@H]23)[C@H]14,6.2%,?,.,i,.,-3.2%
CC(C)[C@@]1(NC(=O)[C@H]2C[C@H]3c4cccc5[nH]cc(c45)C[C@@H]3N(C)C2)O[C@]2(O)[C@H]3CCCN3C(=O)[C@H](Cc3ccccc3)N2C1=O,?,32.6%,.,i,.,-1.0%
COc1cc([C@@H](O)CN)ccc1O,-8.8%,3.2%,-2.6%,i,-1.8%,-3.2%
CC(=O)N1C[C@@H]2C[C@H](C1)c1cccc(=O)n1C2,-1.9%,-26.2%,.,i,.,-3.5%
COc1cc2c(cc1OC)[C@]13CCN4CC5=CCO[C@@H]6CC(=O)N2[C@@H]1[C@H]6[C@@H]5C[C@H]43,-7.3%,?,.,i,.,-6.0%

# From PubChem BioAssay
